The values below come from PubChem BioAssay (Tox21).

Several values for one entry are separate records, joined by “and”; a condition that tells them apart may be missing. Equal values may be shown once. Inconclusive results are not listed. Some compounds were tested as several samples or in several runs, with calls that do not always agree. Activity calls are given as the source filed them. Unless noted, the call rests on the fitted dose curve; in most records, active means well fitted curve in the direction sought with a large enough effect in the repeat runs; inconclusive means weak or mixed curves; inactive means no such curve, though single readings can be large; an effect the other way counts as inactive or inconclusive.

Assay [1] can be described thus: qHTS assay to identify small molecule antagonists of the glucocorticoid receptor (GR) signaling pathway - cell viability counter screen (AID 720693). Further: nearly all actives have a fitted effect of over 55% in size. Further: potency means the concentration at half of the fitted maximal effect.
The nature of assay [2]: qHTS assay for identifying genotoxic compounds that show differential cytotoxicity against isogenic chicken DT40 cell lines with known DNA damage response pathways - wild type cell line (AID 743012). Further: nearly all actives have a fitted effect of over 60% in size. Further: potency means the concentration at half of the fitted maximal effect. The essentials:
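Cytotoxicity in repair-proficient parental chicken DT40 cells serves as the comparator for Rad54/Ku70- and Rev3-deficient lines. Cells were exposed to compounds for 40 h at 37 C/5% CO2, and ATP-based luminescence (CellTiter-Glo) measured viability.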

A short description of assay [3]: qHTS assay for identifying genotoxic compounds that show differential cytotoxicity against isogenic chicken DT40 cell lines with known DNA damage response pathways - Rev3 mutant cell line (AID 743014). Further: nearly all actives have a fitted effect of over 55% in size. Further: potency means the concentration at half of the fitted maximal effect.
Assay [4] in a line: qHTS assay to identify small molecule antagonists of the androgen receptor (AR) signaling pathway using the MDA cell line - cell viability counter screen (AID 743041; further: nearly all actives have a fitted effect of over 45% in size; further: potency means the concentration at half of the fitted maximal effect). The essentials:
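Cytotoxicity counter screen: MDA-kb2 AR-luc cells, compound + R1881, 16 h, 37C, 0% CO2; CellTiter-Fluor added at 15.5 h, fluorescence read after 30 min.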

The nature of assay [5]: qHTS assay to identify small molecule antagonists of the androgen receptor (AR) signaling pathway - cell viability counter screen (AID 743033; further: nearly all actives have a fitted effect of over 45% in size; further: potency means the concentration at half of the fitted maximal effect).
Assay [6] in a line: qHTS assay for identifying genotoxic compounds that show differential cytotoxicity against isogenic chicken DT40 cell lines with known DNA damage response pathways - Rad54/Ku70 mutant cell line (AID 743015). Further: nearly all actives have a fitted effect of over 60% in size. Further: potency means the concentration at half of the fitted maximal effect.
In assay [7] the target is Androgen receptor (Homo sapiens) (UniProt P10275). Put plainly: qHTS assay to identify small molecule antagonists of the androgen receptor (AR) signaling pathway (AID 743035; active means well fitted inhibition curve with a large enough effect in the signal ratio in the repeat runs, not every such curve was filed as active; the % refers to the signal ratio). The procedure, abridged: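 Steps: seed AR-UAS-bla GripTite HEK293 cells, incubate 4 h at 37C; pin in test compound, then add agonist R1881; incubate 16 h at 37C; add LiveBLAzer B/G FRET substrate, 2 h at room temperature; read fluorescence.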
Chain of Androgen receptor (Homo sapiens) (P10275 whole entry, looked up): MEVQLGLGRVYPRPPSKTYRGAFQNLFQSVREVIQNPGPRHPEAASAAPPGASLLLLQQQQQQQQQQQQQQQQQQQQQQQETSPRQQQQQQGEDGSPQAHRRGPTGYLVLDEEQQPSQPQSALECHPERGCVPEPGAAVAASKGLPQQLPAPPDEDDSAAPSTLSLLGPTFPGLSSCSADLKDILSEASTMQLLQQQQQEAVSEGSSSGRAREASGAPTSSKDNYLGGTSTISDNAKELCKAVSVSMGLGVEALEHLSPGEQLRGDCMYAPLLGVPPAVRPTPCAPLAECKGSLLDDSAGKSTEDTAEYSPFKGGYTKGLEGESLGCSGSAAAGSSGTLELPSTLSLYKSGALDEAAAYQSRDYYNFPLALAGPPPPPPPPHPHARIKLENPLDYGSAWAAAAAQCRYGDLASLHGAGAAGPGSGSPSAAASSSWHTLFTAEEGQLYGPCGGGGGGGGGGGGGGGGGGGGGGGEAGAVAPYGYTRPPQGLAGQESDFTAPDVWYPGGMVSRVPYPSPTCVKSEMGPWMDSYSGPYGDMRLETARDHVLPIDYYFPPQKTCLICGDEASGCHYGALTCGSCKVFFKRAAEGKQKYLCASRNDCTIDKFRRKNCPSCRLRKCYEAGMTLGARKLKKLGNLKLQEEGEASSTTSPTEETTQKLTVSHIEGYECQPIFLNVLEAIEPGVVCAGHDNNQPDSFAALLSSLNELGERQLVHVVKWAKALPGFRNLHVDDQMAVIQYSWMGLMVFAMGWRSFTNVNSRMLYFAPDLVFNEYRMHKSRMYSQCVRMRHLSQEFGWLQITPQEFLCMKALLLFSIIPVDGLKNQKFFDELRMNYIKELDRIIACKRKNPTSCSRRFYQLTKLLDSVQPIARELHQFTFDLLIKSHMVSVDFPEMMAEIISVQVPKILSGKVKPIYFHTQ

The target is the same in assay [8]. Put plainly: qHTS assay to identify small molecule agonists of the androgen receptor (AR) signaling pathway (AID 743036; active means well fitted activation curve with a large enough effect in the signal ratio in the repeat runs, with a control signal flat, not every such curve was filed as active; the % refers to the signal ratio). The essentials: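 AR-UAS-bla HEK293 cells, plated 4 h before dosing, were treated with compound for 16 h at 37C. beta-Lactamase reporter read after 2 h with LiveBLAzer B/G FRET substrate at room temperature.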
The target is the same in assay [9]. Put plainly: qHTS assay to identify small molecule agonists of the androgen receptor (AR) signaling pathway using the MDA cell line (AID 743040; further: nearly all actives have a fitted effect of over 20% in size). The essentials:
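Luciferase read-out, ONE-Glo, 30 min RT. Cells: MDA-kb2 AR-luc, MMTV promoter with AR and GR response elements. Compound exposure 16 h, 37C, 0% CO2, after 5 h pre-incubation. qHTS agonist mode.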

For assay [10] the target is unchanged. Put plainly: qHTS assay to identify small molecule antagonists of the androgen receptor (AR) signaling pathway using the MDA cell line (AID 743042; further: nearly all actives have a fitted effect of over 55% in size). The procedure, abridged:
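MDA-kb2 breast carcinoma cells carrying MMTV-luciferase (AR/GR responsive) were co-treated with compounds and the agonist R1881 for 16 h at 37C. Inhibition read as ONE-Glo luminescence; CellTiter-Fluor fluorescence measured in parallel for cytotoxicity.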
On the % scale 0 is the no-effect control and ±100 the full control effect.

With `CC[C@H]1CN2CCc3cc(OC)c(OC)cc3[C@@H]2C[C@@H]1C[C@H]1NCCc2cc(OC)c(OC)cc21`, the Potency in [1] is 4.92 µM (active); in assay [2], 18.8 nM (active) and 24.4 nM (active); in assay [3], 23.7 nM (active) and 19.4 nM (active); in assay [4], 6.88 µM (active).

For `c1ccc2n[nH]nc2c1`, the Potency result in assay [1], in assay [2], in [5] and in [4] was “inactive” in each case. The Potency entry in [3] was “inactive and 61.1 µM (active)”.

For the compound `COC(c1ccccc1)(c1ccccc1)[C@H](Oc1nc(C)cc(C)n1)C(=O)O`, the Potency result in assay [1], in assay [2], in [3], in [6], in [5] and in [4] was “inactive” each time.

For the compound `Oc1c(Cl)cc(Cl)cc1Sc1cc(Cl)cc(Cl)c1O`, the Potency in assay [1] was 19.5 µM (active) and 28 µM (active) and 21.9 µM (active); in [2], 11.9 µM (active) and 27.4 µM (active) and 17.2 µM (active); in [3], 17.3 µM (active) [middle of 4 runs]; in [5], 6.18 µM (active) and 8.85 µM (active) and 6.16 µM (active); in [4], 55.4 µM (active).

Regarding `Cc1cc(Cc2cc(C)cc(C(C)(C)C)c2O)c(O)c(C(C)(C)C)c1`, the Potency is 12.4 µM (active) and 13.8 µM (active) in assay [1]; 15.4 µM (active) and 17.2 µM (active) in [2]; 13.8 µM (active) and 19.3 µM (active) in assay [3]; 22 µM (active) in assay [5].

Consider `O=C1CC2(CCCC2)CC(=O)N1CCCCN1CCN(c2ncccn2)CC1`, for which the Potency result in assay [1] and in assay [4] was “inactive” throughout. The Potency in assay [2] is 21.1 µM (active) and 13.7 µM (active); in [3] it was 7.7 µM (active); in assay [6], 21.1 µM (active) and 15.4 µM (active); in assay [5], “inactive and 21.9 µM (active)”.

Take `O`: the Potency result in assay [1], in [5] and in assay [4] was “inactive” in each case. Moreover, the Potency entry in assay [2] is “inactive and 13.9 µM (active)”; in assay [3], “inactive and 9.81 µM (active)”.

Take `CCCCC/C=C/CC1CC(=O)OC1=O` (stereo not drawn): the Potency result in assay [1], in [2], in [3], in [6], in assay [5] and in assay [4] was “inactive” throughout.

On to `CC(C)(c1ccccc1)c1ccc(Nc2ccc(C(C)(C)c3ccccc3)cc2)cc1`, for which the Potency entry in [1], in assay [5] and in assay [4] was “inactive” each time. Besides, the Potency result in [2] was “inactive and 54.5 µM (active)”; in assay [3] it was “inactive and 54.5 µM (active)”; in [6], “inactive and 61.1 µM (active)”.

As for `C[N+]1([O-])CCOCC1`, the Potency entry in [2], in [3], in assay [6], in [5] and in assay [4] was “inactive” in each case.

As for `N[C@@H]1CONC1=O`, the Potency result in [2], in assay [3], in assay [6], in [5] and in assay [4] was “inactive” in each case.

On to `OCCOCCN1CCN(C(c2ccccc2)c2ccc(Cl)cc2)CC1` (stereo not drawn), for which the Potency was 38.1 µM (active) in [2], 21.4 µM (active) in assay [3] and 30.2 µM (active) in assay [6]. For the same compound, the Potency result in [5] and in assay [4] was “inactive” each time.

Consider `CCCCN(CCO)CCCC`, for which the Potency result in [2], in [3], in [6], in [5] and in [4] was “inactive” throughout.

Take `O=C(O)c1cc(Cl)cc(Cl)c1`: the Potency result in assay [2], in [3], in [6], in [5] and in [4] was “inactive” each time.

As to `COc1ccc(CCN(C)CCCC(C#N)(c2ccc(OC)c(OC)c2)C(C)C)cc1OC` (stereo not drawn), the Potency in assay [2] is 13.3 µM (active) and 54.4 µM (active); in assay [3] it was 23.7 µM (active) and 27.3 µM (active).

As for `c1ccc2c(c1)-c1cccc3c1c-2cc1ccccc13`, the Potency result in assay [2], in assay [3], in assay [6], in assay [5] and in assay [4] was “inactive” throughout.

As to `CCn1c2ccccc2c2cc(N)ccc21`, the figures for the Potency in assay [2], in assay [3] and in [6] were 61.1 µM (active), 21.7 µM (active) and 54.5 µM (active), respectively. The Potency result in assay [5] and in assay [4] was “inactive” throughout.

As for `CCCCCCC(O)CCCCCCCCCCC(=O)O` (stereo not drawn), the Potency entry in [2], in assay [3], in [5] and in assay [4] was “inactive” in each case. Moreover, the Potency entry in assay [6] was “inactive and 48.6 µM (active)”.

`CCCCC(CC)COC(=O)CC(C(=O)OCC(CC)CCCC)S(=O)(=O)O` (stereo not drawn): the Potency entry in assay [2], in [3], in assay [5] and in assay [4] was “inactive” throughout. In addition, in [6], the Potency result is “inactive and 43.3 µM (active)”.

Take `O=C(O)CP(=O)(O)O`: the Potency entry in assay [2], in assay [3], in [6], in assay [5] and in assay [4] was “inactive” throughout.

As to `Nc1ccc2cc3ccccc3cc2c1`, the Potency entry in [1], in [2], in [5] and in assay [4] was “inactive” each time.

`O=C(O)c1cccc(C(=O)O)c1`: the Potency result in [1], in assay [5] and in assay [4] was “inactive” in each case.

Regarding `c1ccc2cc3c(ccc4ccccc43)cc2c1`, the Potency entry in assay [1], in [3], in assay [6], in [5] and in assay [4] was “inactive” in each case.

In the case of `COC(=O)c1cccc(C(=O)OC)c1`, the Potency entry in [2], in [3], in assay [6], in [5], in [7] and in [8] was “inactive” throughout. Also, the Potency result in assay [4] and in [10] was “inactive” each time. The compound was classed as inactive in assay [9].

With `CC(=O)OCC1=C(C(=O)O)N2C(=O)[C@@H](NC(=O)Cc3cccs3)[C@H]2SC1`, the Potency entry in [1], in assay [5] and in [4] was “inactive” each time.

Take `CC(C)CCOC(=O)c1ccc(N(C)C)cc1`: the Potency entry in [1] and in assay [5] was “inactive” in each case.

For the compound `COc1ccc(CCN2CCC(Nc3nc4ccccc4n3Cc3ccc(F)cc3)CC2)cc1`, the Potency is 5.96 µM (active) and 7.01 µM (active) in [2]; 7.5 µM (active) and 6.25 µM (active) in assay [3]; 8.41 µM (active) and 8.82 µM (active) in [6]; 21.3 µM (active) and 6.3 µM (active) in assay [5]; 39.4 µM (active) in assay [4].

`Cc1ccc(S(=O)(=O)Oc2ccc(N=Nc3ccc(-c4ccc(N=Nc5c(O)ccc6cc(S(=O)(=O)O)cc(S(=O)(=O)O)c56)c(C)c4)cc3C)cc2)cc1`: the Potency result in assay [1], in assay [5], in assay [7] and in assay [8] was “inactive” throughout. Further, the Potency in assay [3] is 27.4 µM (active) and 17.8 µM (active); in assay [6] it was 54.7 µM (active) and 11.2 µM (active); in [4] it was 54.7 µM (active) and 35.5 µM (active). In addition, the compound was called inactive in [9].
